# According to PubChem BioAssay (EPA / NIEHS):
# Records with an inconclusive call do not appear. Active and inactive are the calls of the source. Rule for the calls: active = hit-call score of the fitted dose curve at least 0.9, where 1 is the maximum; inconclusive = response in the unintended direction; inactive = score below 0.9.
# Key:
# [1] = Tanguay_ZF_120hpf_OTIC_legacy: (Legacy) Oregon State University Tanguay Lab 120 Hour Post-fertilization zebrafish Assay for Otic Vesicle Malformation (AID 2283639)
# Method in brief: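 Tropical 5D wild-type zebrafish embryos were exposed statically in sealed, foil-covered plates at 28C until 120 hpf, with 0.64% (vol/vol) DMSO final. Otic vesicle malformation was scored present/absent by brightfield microscopy, with DMSO as baseline.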
# [2] = Tanguay_ZF_120hpf_PE_legacy: (Legacy) Oregon State University Tanguay Lab 120 Hour Post-fertilization zebrafish Assay for Pericardial Edema (AID 2283640);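 for AC50: potency for increased incidence of pericardial edema versus DMSO baseline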
# Method in brief: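 Read-out is the presence or absence of pericardial edema at 120 hpf under brightfield, with gain of signal fitted against DMSO controls. Larvae (5D wild-type) were statically exposed at 28C with 0.64% final DMSO.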
# [3] = Tanguay_ZF_120hpf_BRAI_legacy: (Legacy) Oregon State University Tanguay Lab 120 Hour Post-fertilization zebrafish Assay for Brain Malformation (AID 2283641)
# Method in brief: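 Brain malformation in Tropical 5D zebrafish was recorded as a binary endpoint after static compound exposure from early development to 120 hpf at 28C. Activity was analysed against DMSO as negative control.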
# [4] = Tanguay_ZF_120hpf_SOMI_legacy: (Legacy) Oregon State University Tanguay Lab 120 Hour Post-fertilization zebrafish Assay for Somite Malformation (AID 2283647)
# Method in brief: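 5D WT zebrafish; chorion removed 4 hpf; 1 embryo/well from 6 hpf; static exposure to 120 hpf, 28C, 0.64% DMSO final. Endpoint: somite malformation, binary, brightfield. Mortality excluded.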
# [5] = Tanguay_ZF_120hpf_PFIN_legacy: (Legacy) Oregon State University Tanguay Lab 120 Hour Post-fertilization zebrafish Assay for Pectoral Fin Malformation (AID 2283648);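 note: each larva judged yes or no for fin defect by brightfield with dead larvae skipped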
# Method in brief: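 5D WT zebrafish; pronase dechorionation 4 hpf; 1 embryo/well at 6 hpf; static exposure to 120 hpf, 28C, sealed, foil-covered; final DMSO 0.64% v/v; 5 uM trimethyltin chloride positive control; fin defect scored yes/no.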
# [6] = Tanguay_ZF_120hpf_CFIN_legacy: (Legacy) Oregon State University Tanguay Lab 120 Hour Post-fertilization zebrafish Assay for Caudal Fin Malformation (AID 2283649)
# Method in brief: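 Embryos were collected from Tropical 5D wild-type adults and dechorionated at 4 hpf. At 6 hpf each was exposed, one per well, at 0.64% DMSO and 28C. At 120 hpf fin morphology was scored; dead embryos were excluded.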
# [7] = Tanguay_ZF_120hpf_PIG_legacy: (Legacy) Oregon State University Tanguay Lab 120 Hour Post-fertilization zebrafish Assay for Pigmentation Malformation (AID 2283650)
# Method in brief: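 Pronase dechorionation at 4 hpf; embryos plated at 6 hpf, one per well; static exposure, sealed and foil-covered, 28C, to 120 hpf; pigmentation read by brightfield, binary; DMSO 0.64% baseline, 5uM trimethyltin chloride positive control.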
# [8] = Tanguay_ZF_120hpf_CIRC_legacy: (Legacy) Oregon State University Tanguay Lab 120 Hour Post-fertilization zebrafish Assay for Circulatory Malformation (AID 2283651)
# Method in brief: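 Tropical 5D wild-type embryos, dechorionated with pronase at 4 hpf, were placed singly in wells at 6 hpf and exposed statically at 28C to 120 hpf (0.64% DMSO final). Circulatory malformation was scored present/absent by brightfield microscopy.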
# [9] = Tanguay_ZF_120hpf_SWIM_legacy: (Legacy) Oregon State University Tanguay Lab 120 Hour Post-fertilization zebrafish Assay for Swim Bladder Malformation (AID 2283654);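 note: swim bladder malformation in each larva scored yes or no under brightfield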
# Method in brief: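 Embryos lacking chorions were exposed individually and statically to test chemical from 6 to 120 hpf at 28C, with 0.64% DMSO as vehicle. At 120 hpf, swim bladder malformation was recorded as present or absent by brightfield microscopy.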
# [10] = read-out: Broad substrate specificity ATP-binding cassette transporter ABCG2 (Homo sapiens) (UniProt Q9UNQ0); experiment: CLD_ABCG2_6hr: CellzDirect (CLD) Gene Expression Assay for ABC Transporter (ABCG2) at 6 hours (AID 2283660)
# Method in brief: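 Primary human hepatocytes dosed daily with chemicals at multiple concentrations (0.2% DMSO vehicle), harvested 6 h after dosing. ABCG2 mRNA induction read by quantitative nuclease protection assay (qNPA) chemiluminescence; gain of signal fitted against DMSO baseline.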
# [11] = read-out: xenobiotic metabolism (CYP1A1), CYP1A1 (gene 1543); experiment: CLD_CYP1A1_6hr: CellzDirect (CLD) Gene Expression Assay for xenobiotic metabolism (CYP1A1) at 6 hours (AID 2283661);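 for AC50: potency for transcript induction above DMSO vehicle baseline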
# Method in brief: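 Primary human hepatocytes from two donors, compound versus 0.2% DMSO vehicle. CYP1A1 mRNA measured 6 h after dosing by quantitative nuclease protection assay with chemiluminescent read-out; induction fitted relative to DMSO, cytotoxicity flagged by microscopy.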
# [12] = read-out: xenobiotic metabolism (CYP1A2), CYP1A2 (gene 1544); experiment: CLD_CYP1A2_6hr: CellzDirect (CLD) Gene Expression Assay for xenobiotic metabolism (CYP1A2) at 6 hours (AID 2283663);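 for AC50: potency is for induction meaning a rise in mRNA above DMSO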
# Method in brief: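 Primary human hepatocytes from two donor preparations, dosed daily with multiple concentrations in 0.2% DMSO and harvested at 6 h. CYP1A2 mRNA induction measured by chemiluminescent qNPA, gain of signal fitted against DMSO; cytotoxicity flagged morphologically.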
# [13] = Tanguay_ZF_120hpf_TRUN_legacy: (Legacy) Oregon State University Tanguay Lab 120 Hour Post-fertilization zebrafish Assay for Truncated Body (AID 2283655)
# Method in brief: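 5D wild-type larvae; pronase dechorionation; static exposure 6→120 hpf, 28C; DMSO 0.64% final; 5uM trimethyltin chloride positive control. Readout: presence/absence of truncated body, analyzed relative to DMSO.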
# [14] = Tanguay_ZF_120hpf_NC_legacy: (Legacy) Oregon State University Tanguay Lab 120 Hour Post-fertilization zebrafish Assay for Notochord and Tail Malformation (AID 2283656)
# Method in brief: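 Dechorionated 5D zebrafish, 1/well from 6 hpf; static exposure to 120 hpf, 28C, sealed, dark; final DMSO 0.64% v/v. NC scored binary (present/absent); dead embryos not scored. Fit vs DMSO baseline, gain direction.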
# [15] = CCTE_Simmons_CellTiterGLO_HEK293T: Viability Assessment in CCTE's Assays for Thyroperoxidase (TPO) Inhibition, Simmons Lab (AID 2283665)
# Method in brief: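 HEK293T cells in DMEM with 1% FBS were dosed with 8 concentrations (5 nM–87.5 uM final, 0.5% DMSO) for 24 hr at 37C; ATP content was read by CellTiter-Glo luminescence, loss-of-signal versus DMSO, three biological replicates.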
# [16] = read-out: ABC Transporter (ABCB1), ABCB1 (gene 5243); experiment: CLD_ABCB1_6hr: CellzDirect (CLD) Gene Expression Assay for ABC Transporter (ABCB1) at 6 hours (AID 2283659);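 note: hits raise ABCB1 transcript above the DMSO vehicle baseline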
# Method in brief: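 Primary human hepatocytes (two donor preparations) dosed daily for two days with chemicals at multiple concentrations, 0.2% DMSO vehicle; harvested 6 h post-dose. ABCB1 mRNA induction quantified by qNPA chemiluminescence; gain-of-signal fitted versus DMSO.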
# Sequence of Broad substrate specificity ATP-binding cassette transporter ABCG2 (Homo sapiens) (Q9UNQ0 whole entry, looked up): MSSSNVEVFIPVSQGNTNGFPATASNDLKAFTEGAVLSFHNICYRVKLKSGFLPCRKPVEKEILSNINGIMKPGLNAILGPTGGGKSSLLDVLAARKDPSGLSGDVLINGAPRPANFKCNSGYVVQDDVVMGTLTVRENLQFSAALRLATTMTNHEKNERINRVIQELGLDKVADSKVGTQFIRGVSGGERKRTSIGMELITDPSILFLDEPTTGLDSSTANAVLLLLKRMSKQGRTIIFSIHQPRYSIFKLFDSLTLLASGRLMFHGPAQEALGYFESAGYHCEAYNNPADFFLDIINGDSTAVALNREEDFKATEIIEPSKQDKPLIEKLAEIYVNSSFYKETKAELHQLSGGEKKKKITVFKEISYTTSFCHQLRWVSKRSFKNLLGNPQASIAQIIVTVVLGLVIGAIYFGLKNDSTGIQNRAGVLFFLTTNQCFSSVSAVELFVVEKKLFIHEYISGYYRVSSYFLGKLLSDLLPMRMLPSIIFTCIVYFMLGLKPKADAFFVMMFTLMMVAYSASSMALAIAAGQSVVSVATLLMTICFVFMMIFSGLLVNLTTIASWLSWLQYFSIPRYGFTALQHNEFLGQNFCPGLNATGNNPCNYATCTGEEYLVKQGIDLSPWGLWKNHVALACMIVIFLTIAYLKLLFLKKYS
structure (smiles),measurement,setting,value
C#CCC1=C(C)C(OC(=O)C2C(C=C(C)C)C2(C)C)CC1=O (centres undefined),outcome,[1],inactive
same,outcome,[2],inactive
same,outcome,[3],inactive
same,outcome,[4],inactive
same,outcome,[5],inactive
same,outcome,[6],inactive
same,outcome,[7],inactive
same,outcome,[8],inactive
same,outcome,[9],inactive
same,outcome,[10],inactive
same,outcome,[11],inactive
same,outcome,[12],inactive
CCc1cnc(C2=NC(C)(C(C)C)C(=O)N2)c(C(=O)O)c1 (centres undefined),outcome,[1],inactive
same,outcome,[2],inactive
same,outcome,[3],inactive
same,outcome,[4],inactive
same,outcome,[5],inactive
same,outcome,[6],inactive
same,outcome,[7],inactive
same,outcome,[8],inactive
same,outcome,[13],inactive
same,outcome,[14],inactive
same,outcome,[11],inactive
C=C(C)[C@H]1Cc2c(ccc3c2O[C@@H]2COc4cc(OC)c(OC)cc4[C@@H]2C3=O)O1,outcome,[1],inactive
same,outcome,[2],inactive
same,outcome,[3],inactive
same,outcome,[4],inactive
same,outcome,[5],inactive
same,outcome,[6],inactive
same,outcome,[7],inactive
same,outcome,[8],inactive
same,outcome,[9],inactive
same,outcome,[13],inactive
same,outcome,[14],inactive
same,outcome,[15],inactive
COP(=O)(OC)SCn1c(=O)oc2cc(Cl)cnc21,outcome,[1],inactive
same,AC50,[2],11.2 µM (active)
same,outcome,[3],inactive
same,outcome,[4],inactive
same,outcome,[5],inactive
same,outcome,[6],inactive
same,outcome,[7],inactive
same,outcome,[8],inactive
same,outcome,[9],inactive
same,outcome,[13],inactive
same,outcome,[14],inactive
same,outcome,[10],inactive
same,outcome,[12],inactive
same,outcome,[15],inactive
CCc1cccc(C)c1N(C(=O)CCl)C(C)COC (centres undefined),outcome,[1],inactive
same,outcome,[2],inactive
same,outcome,[3],inactive
same,outcome,[4],inactive
same,outcome,[5],inactive
same,outcome,[6],inactive
same,outcome,[7],inactive
same,outcome,[8],inactive
same,outcome,[9],inactive
same,outcome,[13],inactive
same,outcome,[14],inactive
same,outcome,[10],inactive
same,outcome,[12],inactive
CCC(=O)Nc1ccc(Cl)c(Cl)c1,outcome,[1],inactive
same,outcome,[2],inactive
same,outcome,[3],inactive
same,outcome,[4],inactive
same,outcome,[5],inactive
same,outcome,[6],inactive
same,outcome,[7],inactive
same,outcome,[8],inactive
same,outcome,[9],inactive
same,outcome,[13],inactive
same,outcome,[14],inactive
same,outcome,[16],inactive
same,AC50,[11],20 µM (active)
same,AC50,[12],8.75 µM (active)
same,outcome,[15],inactive
CN(C)C(=O)Nc1cccc(C(F)(F)F)c1,outcome,[1],inactive
same,outcome,[2],inactive
same,outcome,[3],inactive
same,outcome,[4],inactive
same,outcome,[5],inactive
same,outcome,[6],inactive
same,outcome,[7],inactive
same,outcome,[8],inactive
same,outcome,[9],inactive
same,outcome,[13],inactive
same,outcome,[14],inactive
same,outcome,[16],inactive
same,outcome,[10],inactive
same,outcome,[11],inactive
same,outcome,[12],inactive
CON=C(C(=O)OC)c1ccccc1CON=C(C)c1cccc(C(F)(F)F)c1,outcome,[1],inactive
same,AC50,[2],8.26 µM (active)
same,AC50,[3],6.64 µM (active)
same,outcome,[4],inactive
same,outcome,[5],inactive
same,outcome,[6],inactive
same,outcome,[7],inactive
same,outcome,[8],inactive
same,outcome,[9],inactive
same,outcome,[13],inactive
same,outcome,[14],inactive
same,outcome,[10],inactive
same,outcome,[11],inactive
COP(=O)(NC(C)=O)SC (centres undefined),outcome,[1],inactive
same,outcome,[2],inactive
same,outcome,[3],inactive
same,outcome,[4],inactive
same,outcome,[5],inactive
same,outcome,[6],inactive
same,outcome,[7],inactive
same,outcome,[8],inactive
same,outcome,[9],inactive
same,outcome,[13],inactive
same,outcome,[10],inactive
same,outcome,[11],inactive
same,outcome,[12],inactive
same,outcome,[15],inactive
CCOP(=O)(NC(C)C)Oc1ccc(SC)c(C)c1 (centres undefined),outcome,[1],inactive
same,AC50,[2],25.6 µM (active)
same,AC50,[3],61.8 µM (active)
same,outcome,[4],inactive
same,AC50,[5],16.9 µM (active)
same,outcome,[6],inactive
same,outcome,[7],inactive
same,outcome,[8],inactive
same,outcome,[9],inactive
same,outcome,[13],inactive
same,outcome,[14],inactive
same,AC50,[11],2.72 µM (active)
same,AC50,[12],4.22 µM (active)
COP(=O)(OC)C(O)C(Cl)(Cl)Cl (centres undefined),outcome,[1],inactive
same,outcome,[2],inactive
same,outcome,[3],inactive
same,outcome,[4],inactive
same,outcome,[5],inactive
same,outcome,[6],inactive
same,outcome,[7],inactive
same,outcome,[8],inactive
same,outcome,[9],inactive
same,outcome,[13],inactive
same,outcome,[14],inactive
same,outcome,[10],inactive
CCC(=NOC/C=C/Cl)C1=C(O)CC(C2CCOCC2)CC1=O (centres undefined),outcome,[1],inactive
same,outcome,[2],inactive
same,outcome,[3],inactive
same,outcome,[4],inactive
same,outcome,[5],inactive
same,outcome,[6],inactive
same,outcome,[7],inactive
same,outcome,[8],inactive
same,outcome,[9],inactive
same,outcome,[13],inactive
same,outcome,[14],inactive
same,outcome,[16],inactive
same,outcome,[10],inactive
same,outcome,[11],inactive
same,outcome,[12],inactive
same,outcome,[15],inactive
CCC(CC)Nc1c([N+](=O)[O-])cc(C)c(C)c1[N+](=O)[O-],outcome,[1],inactive
same,outcome,[2],inactive
same,outcome,[3],inactive
same,outcome,[4],inactive
same,outcome,[5],inactive
same,outcome,[6],inactive
same,outcome,[7],inactive
same,outcome,[8],inactive
same,outcome,[9],inactive
same,outcome,[13],inactive
same,outcome,[14],inactive
same,outcome,[11],inactive
same,outcome,[12],inactive
CC(Oc1cccc(Cl)c1)C(=O)O (centres undefined),outcome,[1],inactive
same,outcome,[2],inactive
same,outcome,[3],inactive
same,outcome,[4],inactive
same,outcome,[5],inactive
same,outcome,[6],inactive
same,outcome,[7],inactive
same,outcome,[8],inactive
same,outcome,[9],inactive
same,outcome,[13],inactive
same,outcome,[14],inactive
same,outcome,[10],inactive
same,outcome,[11],inactive
same,outcome,[12],inactive
CCCCSP(=O)(SCCCC)SCCCC,outcome,[1],inactive
same,outcome,[2],inactive
same,outcome,[3],inactive
same,outcome,[4],inactive
same,outcome,[5],inactive
same,outcome,[6],inactive
same,outcome,[7],inactive
same,outcome,[8],inactive
same,outcome,[9],inactive
same,outcome,[13],inactive
same,outcome,[10],inactive
same,AC50,[11],2.38 µM (active)
same,AC50,[12],2.96 µM (active)
CSC1=N[C@@](C)(c2ccccc2)C(=O)N1Nc1ccccc1,outcome,[1],inactive
same,AC50,[2],2.63 µM (active)
same,outcome,[3],inactive
same,outcome,[4],inactive
same,outcome,[5],inactive
same,outcome,[6],inactive
same,outcome,[7],inactive
same,outcome,[8],inactive
same,outcome,[9],inactive
same,outcome,[13],inactive
same,outcome,[14],inactive
same,AC50,[11],0.00477 µM (active)
same,outcome,[12],inactive
same,outcome,[15],inactive
CCOP(=O)(OCC)Oc1cc(C)nc(C(C)C)n1,outcome,[1],inactive
same,outcome,[2],inactive
same,outcome,[3],inactive
same,outcome,[4],inactive
same,outcome,[5],inactive
same,outcome,[6],inactive
same,outcome,[7],inactive
same,outcome,[8],inactive
same,outcome,[9],inactive
same,outcome,[13],inactive
same,outcome,[14],inactive
same,outcome,[16],inactive
same,outcome,[10],inactive
same,outcome,[11],inactive
same,outcome,[12],inactive
